Measurements: PubChem BioAssay AID2685 (National Center for Advancing Translational Sciences (NCATS), 2010)
Hit rate of the full screen: of about 320,000 compounds, about 2,100 (0.66%) were called active. Not shown: some 53% with an inconclusive outcome. Calls follow the shape of the dose curve; as a rule, active = well fitted inhibition curve with a large enough effect in the signal ratio, with a control signal flat (not every such curve was filed as active); inconclusive = small, poorly fitted or top-dose-only effect, or effect the other way, or a change in a side signal; inactive = flat fitted curve, though single readings scatter; the % refers to the signal ratio. Many of the other results were omitted from the sample, so actives are more common in it than they were.
Potency is read from the fitted curve at half-maximal effect.

Assay: qHTS Assay for Lipid Storage Modulators in Drosophila S3 Cells;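 as to cell number change: cells counted by Cell Tracker Red CMTPX staining in the red channel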
Conditions: BODIPY lipid droplet fluorescence, 18-24 h, cells fed with added oleic acid; cell number change: measured here: cell count max response; series mostly up to 46.1 µM
Summary of the method: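 Laser-scanning cytometry quantifies lipid droplet accumulation (500–530 nm total intensity; droplet/cell object ratio) in oleic acid-fed (400 uM added) Drosophila S3 cells treated with a concentration series. 20 uM Triacsin C defined 100% inhibition.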
With `COc1ccc(C2CC(c3cccs3)=NN2C(=O)COC(=O)C2CCCCC2)cc1OC` (stereo not given) the Potency was “inactive”. With `COc1ccc(C/C(N)=N/n2cnnc2)cc1Cl` the Potency was “inactive”. In the case of `COc1cc2c(cc1OC)C(c1ccc(C)cc1)NC(=O)C2` (stereo not given), the Potency is reported as “inactive”. For `COC(=O)c1cccc(-c2ccc(/C=N/N3C(=O)C4C5C=CC(C6CC56)C4C3=O)o2)c1` (stereo not given), the Potency was “inactive” and the cell number change was -7.37%. With `COc1cc(C2NC(=O)NC(C)=C2C(=O)OC(C)(C)C)ccc1OCC(N)=O` (stereo not given) the Potency was “inactive” and the cell number change was 1.52%. In the case of `CCOc1ccccc1OCC(=O)NN1Cc2ccccc2C1=N`, the Potency is reported as “inactive”. For `Cc1ccc(C(=O)N2CCN(c3ccc(NC(=O)c4cccnc4)cc3)CC2)cc1`, the Potency was “inactive” and the cell number change was 4.57%. For `CCOC(=O)COc1ccc(Br)cc1/C=C\c1[nH]c(=O)[nH]c(=O)c1[N+](=O)[O-]`, the Potency was 20.6 µM (active) and the cell number change was -21.8%. For `COc1ccccc1C(C)NC(=O)c1cc(=O)[nH]c2ccccc12` (stereo not given), the Potency was “inactive” and the cell number change was -5.13%. For `O=S(=O)(NCc1ccccc1Cl)c1ccc(-n2cccn2)cc1`, the Potency was 16.4 µM (active) and the cell number change was -0.567%. For `COc1ccc(CCc2cc(OC)cc(=O)o2)cc1`, the Potency was “inactive” and the cell number change was -1.16%. With `O=C(CSc1nnc(-c2ccncc2)n1-c1ccccc1)Nc1ccc(C(=O)O)cc1` the Potency was “inactive” and the cell number change was 4.34%. With `O=Cc1cccn1-c1sc2c(c1C(=O)O)CCCC2` the Potency was “inactive” and the cell number change was -5.54%. For `Cc1ccc(S(=O)(=O)Cc2nnnn2-c2ccccc2)cc1`, the Potency was “inactive” and the cell number change was -3.66%. In the case of `CCCCc1c(O)nc2sc3cc(OC)ccc3n2c1=O`, the Potency is reported as 10.3 µM (active) and the cell number change is reported as 9.25%. For `COc1ccccc1NC(=O)N1CCCC1`, the Potency was “inactive” and the cell number change was 1.33%. In the case of `O=C(Cc1ccccc1)NNS(=O)(=O)c1ccc([N+](=O)[O-])cc1`, the Potency is reported as 1.46 µM (active) and the cell number change is reported as 0.088%. With `O=C(C1COc2ccccc2O1)N1CCN(c2ccccc2O)CC1` (stereo not given) the Potency was “inactive” and the cell number change was -2.02%. With `CN(/N=C/c1cc(Cl)ccc1O)C1=NS(=O)(=O)c2ccccc21` the Potency was 3.66 µM (active) and the cell number change was 12.6%. In the case of `COc1ccccc1Nc1nc(N)nc(CSC(=S)N2CCC(C)CC2)n1`, the Potency is reported as “inactive” and the cell number change is reported as 8.57%. In the case of `CCOC(=O)CNC(=O)N1CCCC(CNS(=O)(=O)c2cccs2)C1` (stereo not given), the Potency is reported as “inactive” and the cell number change is reported as 11.3%. For `O=C1c2ccccc2C(=O)C1c1ccc(Cl)cc1`, the Potency was “inactive” and the cell number change was -2.4%. For `CC1CCC2(CC1)NC(=O)N(CC(=O)NC(=O)Nc1ccc3c(c1)OCCO3)C2=O` (stereo not given), the Potency was “inactive” and the cell number change was 17.3%. For `COc1ccccc1CN1CCN(C(CC(C)C)c2nnnn2Cc2cccs2)CC1` (stereo not given), the Potency was “inactive”. For `C/C(N)=C(/C#N)C(=O)CSc1nnc(-c2ccc3c(c2)OCO3)o1`, the Potency was “inactive” and the cell number change was 22.5%. With `O=C(NCc1ccc2c(c1)OCO2)c1ccc(Br)s1` the Potency was “inactive” and the cell number change was 15.1%. In the case of `CC1CCN(Cc2nnnn2-c2ccc(Cl)cc2)CC1`, the Potency is reported as 13 µM (active) and the cell number change is reported as -6.07%. In the case of `CCC(C)(C)NC(=O)CN(C(=O)c1snc(C(N)=O)c1N)c1ccc2c(c1)OCCO2`, the Potency is reported as “inactive” and the cell number change is reported as 19.8%. For `COc1ccc(OCCCC(=O)Nc2cc([N+](=O)[O-])ccc2C)cc1`, the Potency was 14.6 µM (active) and the cell number change was -3.49%. With `O=C(O)CCCCN1C(=O)/C(=C\c2ccc(OCc3ccccc3)c(OCc3ccccc3)c2)SC1=S` the Potency was “inactive” and the cell number change was -10.9%. With `CC(=O)c1ccc(OCc2cc(C(=O)N(C)Cc3cc(C)no3)no2)cc1` the Potency was “inactive” and the cell number change was -2.95%. For `Cc1c(/C=N/N=C2\CCC3C4CCc5cc(O)ccc5C4CCC23C)cnn1C` (stereo not given), the Potency was “inactive” and the cell number change was 13.3%. For `Cc1ccc(C(=O)N2CCN(c3ccccc3)CC2)cc1S(=O)(=O)N1CCOCC1`, the Potency was “inactive” and the cell number change was 22%. In the case of `Cc1ccc(CCN=c2c([N+](=O)[O-])nn(-c3ccccc3)n2O)cc1`, the Potency is reported as “inactive”. With `c1ccc(-n2cc(CN3CCC(N4CCOCC4)CC3)c(-c3ccc4c(c3)OCO4)n2)cc1` the Potency was “inactive” and the cell number change was 13.9%. With `CC(=O)Nc1ccc(NC2=CC(=O)CC(C)(C)C2)cc1` the Potency was “inactive”. With `COc1ccc(C2C(C#N)=C(N)OC3=C2C(=O)CC(C)(C)C3)cc1Cn1nc(C)c([N+](=O)[O-])c1C` (stereo not given) the Potency was “inactive” and the cell number change was 4.05%. With `Cc1ccc[n+](/C(=C\C(=C=[N-])C#N)C(=O)c2ccc(Cl)cc2)c1` the Potency was “inactive” and the cell number change was 18.6%. In the case of `COCCCNC(=O)c1cccs1`, the Potency is reported as “inactive” and the cell number change is reported as 12.5%. With `O=C(CCc1c[nH]c2ccccc12)OCc1cccc([N+](=O)[O-])c1` the Potency was 5.8 µM (active) and the cell number change was 0.451%. With `CCOc1cc(/C=N/NC(=O)c2ccncc2)ccc1OC(=O)c1ccccc1` the Potency was 12.6 µM (active) and the cell number change was -17.2%. In the case of `CCN(CC)S(=O)(=O)c1ccc(N2CCOCC2)c(NC(=O)CN2C(=O)NC(C)(c3ccccc3)C2=O)c1` (stereo not given), the Potency is reported as “inactive”. For `Cc1ccc(N(CC(=O)NC2CCCCC2C)S(=O)(=O)c2c(C)nn(C)c2C)cc1` (stereo not given), the Potency was 25.9 µM (active) and the cell number change was -1.91%. With `COc1ccc(N(CC(=O)NC2CC3CCC2C3)S(=O)(=O)c2ccc(C)cc2)cc1OC` (stereo not given) the Potency was “inactive” and the cell number change was 8.82%. With `Cc1cc(Cn2nc(C(=O)NCc3cccc(Br)c3)cc2-c2ccccc2)on1` the Potency was 13 µM (active) and the cell number change was 16.4%. For `O=C(O)CCCN1C(=O)/C(=C/c2ccncc2)SC1=S`, the Potency was “inactive” and the cell number change was -13%. With `CCOC(=O)COc1ccc(S(=O)(=O)NCc2ccncc2)cc1` the Potency was “inactive”. For `CCCc1cc(=O)oc2cc(OCC(=O)NCCc3c[nH]c4ccc(OC)cc34)ccc12`, the Potency was 8.2 µM (active) and the cell number change was -12%. For `CC(=O)Nc1ccc(NC(=S)NC(=O)C2CCCC2)cc1`, the Potency was “inactive” and the cell number change was 16.2%. In the case of `COc1ccc(OC)c(C(=O)CSc2nnc(Cc3cccs3)n2C)c1`, the Potency is reported as “inactive” and the cell number change is reported as -18.3%. In the case of `O=C(O)c1ccc(COc2ccc(Cl)cc2)o1`, the Potency is reported as 25.9 µM (active) and the cell number change is reported as -10.6%. In the case of `Cc1ccccc1C1c2[nH]c3ccccc3c2C[C@H]2C(=O)N(C3CC3)CC(=O)N12` (stereo not given in full), the Potency is reported as “inactive” and the cell number change is reported as -3.81%. In the case of `CC(Sc1ccc2ccccc2c1)C(=O)NC(N)=O` (stereo not given), the Potency is reported as “inactive” and the cell number change is reported as 22.5%. In the case of `Cc1ccc(CS(=O)(=O)CC(C)(O)c2ccccc2)cc1` (stereo not given), the Potency is reported as “inactive” and the cell number change is reported as 15.3%. For `CCC(=O)c1ccc(NC(C)=O)cc1O`, the Potency was “inactive” and the cell number change was -16.5%. For `Cc1cc(C)cc(C(=O)N2CCC3(CC2)NCCc2[nH]cnc23)c1`, the Potency was “inactive”. With `CCCOc1cccc(C2/C(=C(\O)c3ccc4c(c3)OCCO4)C(=O)C(=O)N2CCCn2ccnc2)c1` (stereo not given) the Potency was “inactive” and the cell number change was -8.73%. With `O=C(Nc1nnc(C2=COCCO2)o1)c1ccc(S(=O)(=O)N2CCOCC2)cc1` the Potency was “inactive” and the cell number change was 17.2%. With `COC(=O)c1ccc(CON2C(=O)c3ccccc3C2=O)cc1` the Potency was “inactive” and the cell number change was -3.96%. For `COc1ccc(CCNC(=O)CSc2c[nH]c3ccccc23)cc1OC`, the Potency was “inactive” and the cell number change was 5.06%.
